Data from PubChem BioAssay (NCATS).
Results filed as inconclusive are left out. Activity calls are given as the source filed them. The call rests on the fitted dose curve; in most records, active means well fitted curve in the direction sought with a large enough effect; inconclusive means small, poorly fitted or top-dose-only effect, or another doubt; inactive means no such curve, though single readings can be large; an effect the other way counts as inactive or inconclusive.

Assays:
[1] = qHTS of pediatric cancer cell lines to identify multiple opportunities for drug repurposing: Confirmatory screen for NB-EBc1 cells (AID 1347115);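 further: cells exposed to compound for 48 h before the viability read; nearly all actives have a fitted effect of over 45% in size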; further: potency means the concentration at half of the fitted maximal effect
Method in brief: (§1)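 Cells (500-1,000/well) in growth media were settled 5 h at 37 degrees C, then given compounds for 48 h. Viability was read as CellTiter-Glo luminescence. Primary runs used MIPE at 11 points (0.78 nM-46 µM) and NPC at 8 points (0.59 nM-46 µM); follow-ups used 11 points.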

[2] = qHTS of pediatric cancer cell lines to identify multiple opportunities for drug repurposing: Confirmatory screen for SJ-GBM2 cells (AID 1347116); further: nearly all actives have a fitted effect of over 60% in size; further: potency means the concentration at half of the fitted maximal effect
Method in brief: (§2)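 Viability measured as metabolically active cells via CellTiter-Glo luminescence following 48 hours of compound exposure, 11-point dilutions in confirmatory testing. 500-1,000 cells/well plated 5 hours before dosing; controls were DMSO and 2.3 µM bortezomib.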

[3] = qHTS of pediatric cancer cell lines to identify multiple opportunities for drug repurposing: Confirmatory screen for TC32 cells (AID 1347118);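 further: cells exposed to compound for 48 h before the read; nearly all actives have a fitted effect of over 65% in size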; further: potency means the concentration at half of the fitted maximal effect
Method in brief: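 qHTS, TC32, 48 h drug treatment, CellTiter-Glo luminescence as a proxy for metabolically active cells; primary top concentration 46 µM (MIPE 11-pt, NPC 8-pt); confirmatory 11-pt.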

[4] = qHTS of pediatric cancer cell lines to identify multiple opportunities for drug repurposing: Confirmatory screen for control Hh wild type fibroblast cells (AID 1347121); further: nearly all actives have a fitted effect of over 70% in size; further: potency means the concentration at half of the fitted maximal effect
Method in brief: as §1

[5] = qHTS of pediatric cancer cell lines to identify multiple opportunities for drug repurposing: Confirmatory screen for U-2 OS cells (AID 1347122); further: nearly all actives have a fitted effect of over 65% in size; further: potency means the concentration at half of the fitted maximal effect
Method in brief: as §1

[6] = qHTS of pediatric cancer cell lines to identify multiple opportunities for drug repurposing: Confirmatory screen for RD cells (AID 1347124);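 further: cells exposed to compound for 48 h before viability readout; nearly all actives have a fitted effect of over 65% in size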; further: potency means the concentration at half of the fitted maximal effect
Method in brief: as §1

[7] = qHTS of pediatric cancer cell lines to identify multiple opportunities for drug repurposing: Confirmatory screen for Rh18 cells (AID 1347125); further: nearly all actives have a fitted effect of over 55% in size; further: potency means the concentration at half of the fitted maximal effect
Method in brief: as §1

[8] = qHTS of pediatric cancer cell lines to identify multiple opportunities for drug repurposing: Confirmatory screen for Rh30 cells (AID 1347126); further: nearly all actives have a fitted effect of over 55% in size; further: potency means the concentration at half of the fitted maximal effect
Method in brief: as §1

[9] = qHTS of pediatric cancer cell lines to identify multiple opportunities for drug repurposing: Confirmatory screen for OHS-50 cells (AID 1347128);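 further: compound exposure lasted 48 h at 37 degrees C; nearly all actives have a fitted effect of over 55% in size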; further: potency means the concentration at half of the fitted maximal effect
Method in brief: as §1

[10] = tested on: Zika virus NS2B-NS3 protease; test: Primary screen GU AMC qHTS for Zika virus inhibitors (AID 1347154); further: nearly all actives have a fitted effect of over 70% in size; further: potency means the concentration at half of the fitted maximal effect
Method in brief: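 Unlinked Zika NS2B hydrophilic domain/NS3 protease domain noncovalent complex (25 nM final) in 10 mM Tris-HCl pH 8.0, 0.01% Tween 20, with AMC peptide substrate. Fluorescence (ex 340, em 450 nm) change over 15 min, room temperature; percent inhibition fitted to 4-parameter Hill equation.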

[11] = qHTS of pediatric cancer cell lines to identify multiple opportunities for drug repurposing: Confirmatory screen for DAOY cells (AID 1347114); further: nearly all actives have a fitted effect of over 65% in size; further: potency means the concentration at half of the fitted maximal effect
Method in brief: as §2

[12] = qHTS of pediatric cancer cell lines to identify multiple opportunities for drug repurposing: Confirmatory screen for BT-37 cells (AID 1347117); further: nearly all actives have a fitted effect of over 55% in size; further: potency means the concentration at half of the fitted maximal effect
Method in brief: as §1

[13] = qHTS of pediatric cancer cell lines to identify multiple opportunities for drug repurposing: Confirmatory screen for Rh41 cells (AID 1347123);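 further: 48 h compound exposure; nearly all actives have a fitted effect of over 60% in size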; further: potency means the concentration at half of the fitted maximal effect
Method in brief: as §1

Furin (Homo sapiens) = Furin (Homo sapiens) (UniProt P09958); test: Furin counterscreen qHTS for Zika virus inhibitors (AID 1347149); further: potency means the concentration at half of the fitted maximal effect; nearly all actives have a fitted effect of over 70% in size
Chain of Furin (Homo sapiens) (P09958 whole entry, looked up): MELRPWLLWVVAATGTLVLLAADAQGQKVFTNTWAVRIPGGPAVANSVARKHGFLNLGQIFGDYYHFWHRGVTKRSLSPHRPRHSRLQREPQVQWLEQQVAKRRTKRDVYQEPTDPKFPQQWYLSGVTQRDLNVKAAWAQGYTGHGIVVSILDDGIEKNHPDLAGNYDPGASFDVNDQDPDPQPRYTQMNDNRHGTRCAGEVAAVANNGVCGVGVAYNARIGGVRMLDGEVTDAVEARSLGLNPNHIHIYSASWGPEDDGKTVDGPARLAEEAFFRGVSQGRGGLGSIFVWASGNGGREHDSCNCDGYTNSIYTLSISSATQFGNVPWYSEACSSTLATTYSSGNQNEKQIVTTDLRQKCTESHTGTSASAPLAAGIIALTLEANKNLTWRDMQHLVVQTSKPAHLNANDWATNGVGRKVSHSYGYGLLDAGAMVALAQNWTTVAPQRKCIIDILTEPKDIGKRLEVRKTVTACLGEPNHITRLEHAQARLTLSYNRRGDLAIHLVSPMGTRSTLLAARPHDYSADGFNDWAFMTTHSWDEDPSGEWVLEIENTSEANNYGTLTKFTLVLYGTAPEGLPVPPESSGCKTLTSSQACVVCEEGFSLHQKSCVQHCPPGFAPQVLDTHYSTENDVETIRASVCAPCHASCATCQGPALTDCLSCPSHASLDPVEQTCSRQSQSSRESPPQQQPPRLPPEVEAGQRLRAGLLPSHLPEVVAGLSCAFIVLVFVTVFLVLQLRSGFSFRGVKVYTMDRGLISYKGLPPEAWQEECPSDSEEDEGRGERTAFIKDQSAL
Method in brief: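 Counterscreen measures cleavage of 2 microM BOC-RVRR-AMC, below its ~15 microM Km, by 5 nM full-length human furin at pH 7.0 after a 15-min compound preincubation. Inhibition derives from the 15-min fluorescence increase at 37C.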

[14] = tested on: Zika virus NS2B-NS3 protease (unlinked); test: Optimization of GU AMC qHTS for Zika virus inhibitors: Unlinked NS2B-NS3 protease assay (AID 1347151); further: series mostly up to about 52 µM; nearly all actives have a fitted effect of over 80% in size
Method in brief: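 Noncovalent complex of NS2B hydrophilic domain and NS3 protease domain, 25 nM final, in 10 mM Tris-HCl pH 8.0, 0.01% Tween 20. AMC fluorescence change over 15 min at room temperature was fitted to a 4-parameter Hill equation.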

[15] = tested on: Zika virus NS2B-NS3 protease (linked construct); test: Confirmatory screen NINDS AMC qHTS for Zika virus inhibitors (AID 1347152); further: nearly all actives have a fitted effect of over 70% in size; further: potency means the concentration at half of the fitted maximal effect
Method in brief: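 Purified NS2B-NS3 protease with NS2B hydrophilic domain linked to NS3 protease domain by flexible linker, 1 nM final in 10 mM Tris-HCl pH 8.0, 0.01% Tween 20. Compounds preincubated 15 min, room temperature; Bz-Nle-KRR-AMC 10 microM (Km 18.3 µM); 15-min fluorescence change, 4-parameter Hill fit.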

[16] = tested on: Zika virus NS2B-NS3 protease (unlinked complex); test: Confirmatory screen GU AMC qHTS for Zika virus inhibitors (AID 1347153); further: nearly all actives have a fitted effect of over 70% in size
Method in brief: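 Fluorescence change (ex 340/em 450 nm) over 15 min, ~20% substrate conversion, normalized to no-inhibitor and no-enzyme controls, then Hill-fitted. Unlinked protease at 25 nM; AMC peptide 10 µM.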

Measured: Potency

COc1cc(Nc2ncc3c(n2)-c2ccc(Cl)cc2C(c2c(F)cccc2OC)=NC3)ccc1C(=O)O
active: [1] 20.8 µM | [3] 0.147 µM | [5] 10.4 µM
inactive: [2] | [4] | [6] | [7] | [8] | [9] | [10]

COCC(=O)NCC=Cc1ccc2ncnc(Nc3ccc(Oc4ccc(C)nc4)c(C)c3)c2c1
inactive: [2] | [6]
active: [11] 16.5 µM | [1] 30.2 µM | [12] 24 µM | [3] 26.9 µM | [4] 42.7 µM | [13] 18.5 µM | [8] 2.93 µM | [9] 42.7 µM | Furin (Homo sapiens) 30.3 µM

Cn1cnc2c(F)c(Nc3ccc(Br)cc3Cl)c(C(=O)NOCCO)cc21
inactive: [1] | [3] | [4] | [13] | [6] | [7] | [8] | [10]
active: [5] 16.5 µM

CCOc1ccn(-c2ccc(F)cc2)c(=O)c1C(=O)Nc1ccc(Oc2ccnc(N)c2Cl)c(F)c1
inactive: [11] | [1] | [4] | [5] | [6] | [8] | [10]
active: [2] 14.7 µM | [3] 7.37 µM

OC(CN1CCC(Cc2ccc(F)cc2)CC1)c1ccc(Cl)cc1 (stereo not drawn)
inactive: [11] | [1] | [2] | [4] | [6] | [7] | [8] | [14] | [10]

NC(=O)c1ccc(I)c([N+](=O)[O-])c1
inactive: [1] | [2] | [12] | [4] | [5] | [6] | [7] | [9]
active: [11] 61.8 µM | [3] 39 µM | [13] 43.7 µM

OC[C@H](Cc1ccccc1)Nc1nc(Oc2ccc3c(c2)CCC3)nc2c1ncn2Cc1ccc(-c2ccccc2)cc1
inactive: [2] | [12] | [4] | [6] | [7] | [10]

COc1ccc(-c2ccc3c(N4CCOCC4)nc(N4C[C@@H](C)O[C@@H](C)C4)nc3n2)cc1CO
active: [11] 9.27 µM | [2] 1.47 µM | [5] 1.65 µM | [13] 0.657 µM | [6] 1.31 µM | [7] 1.31 µM | [8] 0.657 µM | Furin (Homo sapiens) 24.1 µM | [15] 27.1 µM | [16] 27.1 µM | [10] 19.2 µM

O=NN(CCCl)C(=O)NCCCl
not listed: [1] | [3] | [12] | Furin (Homo sapiens) | [15] | [16]
inactive: all other assays above

CS(=O)(=O)c1ccc(C(=O)Nc2ccc(Cl)c(-c3ccccn3)c2)c(Cl)c1
active: [3] 4.65 µM
not listed: [10] | [13] | Furin (Homo sapiens) | [14] | [15] | [16]
inactive: all other assays above

C[C@]1(c2nc3c(C(N)=O)cccc3[nH]2)CCCN1
active: [3] 18.5 µM
not listed: [10] | [12] | Furin (Homo sapiens) | [14] | [15] | [16]
inactive: all other assays above

CC(C=CC1=C(C)CCCC1(C)C)=CC=CC(C)=CC(=O)O
active: [3] 16.5 µM
not listed: [13] | Furin (Homo sapiens) | [14] | [15] | [16]
inactive: all other assays above

CCC(C)(C)C(=O)O[C@H]1C[C@@H](C)C=C2C=C[C@H](C)[C@H](CC[C@@H]3C[C@@H](O)CC(=O)O3)[C@H]21
inactive: [1] | [10]
active: [11] 5.85 µM | [3] 16.5 µM | [5] 10.4 µM | [8] 16.5 µM

COc1cccc2cc(-c3nc(C4CCC(C(=O)O)CC4)n4ncnc(N)c34)[nH]c12 (stereo not drawn)
inactive: [1] | [12] | [3] | [4] | [6] | [9]
active: [13] 2.08 µM | [8] 10.4 µM

C#Cc1cccc(Nc2ncnc3cc(OCCOC)c(OCCOC)cc23)c1
active: [12] 5.85 µM | [3] 14.7 µM | [13] 9.27 µM
inactive: [4] | [6] | [7]

Nc1nc2ccc(OC(F)(F)F)cc2s1
active: [9] 18.5 µM
not listed: [5] | [11] | [12] | Furin (Homo sapiens) | [15] | [16]
inactive: all other assays above

O=C(c1cc(Cc2n[nH]c(=O)c3ccccc23)ccc1F)N1CCN(C(=O)C2CC2)CC1
inactive: [1] | [2] | [3] | [4] | [6] | [7] | [8] | [9]
active: [13] 9.27 µM

CCCS(=O)(=O)Nc1ccc(F)c(C(=O)c2c[nH]c3ncc(-c4ccc(Cl)cc4)cc23)c1F
active: [3] 18.5 µM | [5] 23.3 µM | [13] 13.1 µM
inactive: [1] | [4] | [6]

CN1CCN(CCCN2c3ccccc3Sc3ccc(C(F)(F)F)cc32)CC1
inactive: [14] | [15] | [16] | [10]
active: [11] 18.5 µM | [12] 23.3 µM | [5] 23.3 µM | [13] 14.7 µM | [6] 23.3 µM | [7] 20.8 µM | [9] 20.8 µM
